Hit rate of the full screen: of about 5,500 compounds, about 2,000 (36%) were called active. Not shown: some 18% with an inconclusive outcome. Cut-off read from the data, not from the text of the source: active = normalized growth mostly below about 0.91 (no sharp cut-off); inconclusive = no clear call, values can overlap the other calls; inactive = mostly above about 0.92. The list shows a part of the results.
Assay: chemical genetic growth profiling, strain panel (AID 1159580);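 note: tested at 20 µM; growth read once vehicle control cultures reached saturation at 30 °C; 1 = growth at the plate median or of vehicle wells; lower values mean less growth of the strain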
Details: S. cerevisiae deletion strains, growth OD

Measured: normalized growth

CC(C)C[C@H](NC(=O)C1OC1C(=O)O)C(=O)NCCCCN=C(N)N (stereo partly specified)
inactive: locus YAL013W, strain DEP1, hits give low values 1.01 | locus YAL040C, strain CLN3, hits give low values 0.949 | locus YCL061C, strain MRC1 (second series), hits give low values 0.993 | locus YDR150W, strain NUM1, hits give low values 0.989 | locus YDR363W, strain ESC2, hits give low values 1.01 | locus YER002W, strain NOP16, hits give low values 0.985 | locus YGR078C, strain PAC10, hits give low values 0.988 | locus YGR229C, strain SMI1, hits give low values 1.04 | locus YMR263W, strain SAP30, hits give low values 0.997 | locus YNL128W, strain TEP1, hits give low values 0.998 | locus YNL175C, strain NOP13, hits give low values 0.984 | locus YNL197C, strain WHI3, hits give low values 0.971 | locus YNL224C, strain SQS1, hits give low values 1.01 | locus YOR083W, strain WHI5 (second series), hits give low values 0.979 | locus YPL055C, strain LGE1, hits give low values 1.02 | locus YPL241C, strain CIN2, hits give low values 0.995

Source: PubChem BioAssay AID1159580 (chemical genetic matrix, 2015)
